# From PubChem BioAssay (NCATS)
# Values without a mark were called inactive. Records with an inconclusive call do not appear. A call without a number means that no potency is given here. Activity calls are given as the source filed them. Unless noted, calls come from the whole dose curve; as a rule, active = well fitted curve in the direction sought with a large enough effect; inconclusive = small, poorly fitted or top-dose-only effect, or another doubt; inactive = no such curve, though single readings can be large; an effect the other way counts as inactive or inconclusive.
# How the values were obtained:
# [1] = Viability counterscreen for antagonist of constitutive androstane receptor (CAR) against the NCATS DSHEA and TCM libraries (AID 1794837);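 note: compound exposure lasted 24 h before viability reading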
# How it was run: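 Cells: HepG2 line carrying CYP2B6 reporter and hCAR, seeded and attached 5 h. Then pin-transferred test substances plus agonist CITCO at 48 uM final; 24 h incubation; fluorogenic viability reagent, 1 h.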
# [2] = Viability counterscreen for agonist of constitutive androstane receptor (CAR) against the NCATS DSHEA and TCM libraries (AID 1794838);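 note: HepG2 cells with CYP2B6 reporter and hCAR plus 0.75 µM PK11195 antagonist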
# How it was run: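 Cell health was measured as CellTiter-Fluor signal in HepG2-CYP2B6-hCAR cells treated for 24 h with substances alongside the hCAR antagonist PK11195 (0.75 uM final).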
# [3] = target: Nuclear receptor subfamily 1 group I member 3 (Homo sapiens) (UniProt Q14994); assay: Primary qHTS for agonist of constitutive androstane receptor (CAR) against the NCATS DSHEA and TCM libraries (AID 1794839); note: potency is the fitted concentration of half-maximal effect
# Sequence of Nuclear receptor subfamily 1 group I member 3 (Homo sapiens) (Q14994 whole entry, looked up): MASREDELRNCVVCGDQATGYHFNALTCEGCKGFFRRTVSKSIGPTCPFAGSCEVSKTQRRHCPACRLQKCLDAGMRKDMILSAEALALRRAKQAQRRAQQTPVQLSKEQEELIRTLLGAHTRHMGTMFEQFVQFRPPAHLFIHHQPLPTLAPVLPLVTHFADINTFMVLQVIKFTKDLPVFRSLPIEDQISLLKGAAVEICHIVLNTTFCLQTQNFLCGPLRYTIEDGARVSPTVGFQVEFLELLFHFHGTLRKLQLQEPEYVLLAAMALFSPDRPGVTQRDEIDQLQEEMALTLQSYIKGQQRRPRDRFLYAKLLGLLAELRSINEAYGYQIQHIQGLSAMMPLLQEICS
# How it was run: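 qHTS, agonist mode: HepG2-CYP2B6-hCAR, 2,500 cells/well, 5 h attach; cpds + PK11195 0.75 µM final; 24 h, 37 °C, 5% CO2. Readouts: CellTiter-Fluor (405/540 nm), then ONE-Glo luminescence.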
# [4] = HepG2 viability counterscreen (readout 1: protease activity) against the NCATS DSHEA and TCM libraries (AID 1794841);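 note: cells exposed to compounds for about 24 h before the protease read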
# How it was run: (§1)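 Same wells read twice: first fluorescence from cleaved GF-AFC substrate (25 uM final, 30 min, 37C) for live-cell protease, then CellTiter-Glo luminescence after 30 min at room temperature for ATP. HepG2 cells were exposed ~24 h to substances.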
# [5] = target: Cytochrome P450 2D6 (Homo sapiens) (UniProt P10635); assay: qHTS for inhibitors of CYP2D6 against the NCATS DSHEA and TCM libraries (AID 1919972)
# Sequence of Cytochrome P450 2D6 (Homo sapiens) (P10635 whole entry, looked up): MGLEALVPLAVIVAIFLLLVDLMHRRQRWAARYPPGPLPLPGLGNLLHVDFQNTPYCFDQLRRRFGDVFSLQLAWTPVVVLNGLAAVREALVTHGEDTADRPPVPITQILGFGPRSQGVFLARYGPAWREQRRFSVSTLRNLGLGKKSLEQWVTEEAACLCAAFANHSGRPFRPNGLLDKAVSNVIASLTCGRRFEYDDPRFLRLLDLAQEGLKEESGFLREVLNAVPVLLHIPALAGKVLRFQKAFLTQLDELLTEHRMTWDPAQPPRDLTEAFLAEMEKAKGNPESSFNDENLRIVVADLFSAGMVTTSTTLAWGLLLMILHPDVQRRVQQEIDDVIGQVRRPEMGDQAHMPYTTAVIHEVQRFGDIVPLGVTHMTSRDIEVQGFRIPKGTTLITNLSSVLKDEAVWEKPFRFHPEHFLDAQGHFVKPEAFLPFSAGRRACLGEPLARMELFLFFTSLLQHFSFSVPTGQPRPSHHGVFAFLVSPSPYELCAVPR
# How it was run: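 Luminescent P450-Glo read-out of CYP2D6 turnover of a luciferin substrate after NADPH-driven reaction of 30-45 min at room temperature. Compounds were first preincubated 15 min with enzyme at titrated concentrations; quinidine was the intraplate control.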
# [6] = target: Cytochrome P450 2C19 (Homo sapiens) (UniProt P33261); assay: qHTS for inhibitors of CYP2C19 against the NCATS DSHEA and TCM libraries (AID 1919974);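 note: luminescence from luciferin released by CYP2C19 oxidation of a pro-luciferin substrate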; note: potency is the fitted concentration of half-maximal effect
# Sequence of Cytochrome P450 2C19 (Homo sapiens) (P33261 whole entry, looked up): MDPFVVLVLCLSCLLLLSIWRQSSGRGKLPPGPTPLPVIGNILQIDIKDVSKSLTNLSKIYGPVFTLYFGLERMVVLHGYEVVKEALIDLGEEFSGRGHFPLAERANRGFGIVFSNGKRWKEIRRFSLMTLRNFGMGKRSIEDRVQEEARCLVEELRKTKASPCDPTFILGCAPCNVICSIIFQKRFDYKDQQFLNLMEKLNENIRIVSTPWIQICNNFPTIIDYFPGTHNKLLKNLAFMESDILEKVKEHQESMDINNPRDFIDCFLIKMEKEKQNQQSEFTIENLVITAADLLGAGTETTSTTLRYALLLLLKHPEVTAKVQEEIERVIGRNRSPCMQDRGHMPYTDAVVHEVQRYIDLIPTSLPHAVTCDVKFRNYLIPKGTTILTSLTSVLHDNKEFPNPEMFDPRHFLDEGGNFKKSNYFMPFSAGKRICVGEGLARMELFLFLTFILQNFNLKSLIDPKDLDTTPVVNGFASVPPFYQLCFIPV
# How it was run: (§2)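 Luminescent P450-Glo format: compounds preincubated 15 min with enzyme and luciferin substrate, reaction run 30-45 min after NADPH regeneration solution. Intraplate controls: ketoconazole for CYP3A4 and CYP2C19, sulfaphenazole for CYP2C9.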
# [7] = KB-3-1 P-gp reporter qHTS against the NCATS DSHEA and TCM libraries (AID 1919975)
# How it was run: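 KB-3-1 parental line, 1536-well qHTS: cells seeded, ~4 h attachment, pintool compound addition, ~72 h at 37C, then CellTiter-Glo, 30 min RT, luminescence. Concentration-response format.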
# [8] = qHTS Counterscreen for compound interference against the NCATS DSHEA and TCM libraries (AID 1919978); conditions: firefly luciferase detection reagent interference, luminescence;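 note: compounds preincubated with 1 µM D-luciferin or buffer before detection reagent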
# How it was run: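 Compounds, titrated from 19.5 nM to 39.8 uM final, were pinned onto 1 uM D-luciferin or plain 100 mM potassium phosphate. After 15 min at room temperature, luciferin detection reagent was added for 30 min before the luminescence read.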
# [9] = target: Nuclear receptor subfamily 1 group I member 2 (Homo sapiens) (UniProt O75469); assay: Dual reporter qHTS for antagonist of Pregnane X Receptor (hPXR) against the NCATS DSHEA and TCM libraries: Luminescence Readout (AID 1920060)
# Sequence of Nuclear receptor subfamily 1 group I member 2 (Homo sapiens) (O75469 whole entry, looked up): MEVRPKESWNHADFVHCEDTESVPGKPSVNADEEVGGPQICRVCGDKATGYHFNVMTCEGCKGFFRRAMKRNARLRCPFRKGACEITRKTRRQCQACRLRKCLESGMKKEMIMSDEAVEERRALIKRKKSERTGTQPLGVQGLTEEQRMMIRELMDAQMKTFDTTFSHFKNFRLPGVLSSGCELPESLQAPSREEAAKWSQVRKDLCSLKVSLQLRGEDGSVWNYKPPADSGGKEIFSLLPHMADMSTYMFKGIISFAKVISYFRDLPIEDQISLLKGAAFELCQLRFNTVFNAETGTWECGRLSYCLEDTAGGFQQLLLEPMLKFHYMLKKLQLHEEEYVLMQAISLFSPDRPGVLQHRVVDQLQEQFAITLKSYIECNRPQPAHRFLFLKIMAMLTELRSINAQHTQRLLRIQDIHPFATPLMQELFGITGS
# How it was run: (§3)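 Rifampicin-stimulated (2 uM final) hPXR-luciferase HepG2 cells were treated for 24 h with DSNP/TCM substances. Viability came from CellTiter-Fluor fluorescence, reporter activity from ONE-Glo luminescence.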
# [10] = Dual reporter qHTS for antagonist of Pregnane X Receptor (hPXR) against the NCATS DSHEA and TCM libraries: Fluorescence Readout (AID 1920061)
# How it was run: as §3
# [11] = Dual reporter qHTS for agonist of Pregnane X Receptor (hPXR) against the NCATS DSHEA and TCM libraries: Fluorescence readout (AID 1920058)
# How it was run: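 hPXR-Luc HepG2 cells, 2000/well in charcoal-stripped serum, attached 5 h, dosed for ~24 h at 37 °C. Fluorescence read is CellTiter-Fluor viability (Ex/Em 405/540 nm); rifampicin positive, tetraoctyl ammonium bromide (92 µM) cytotoxicity controls.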
# [12] = target: Nuclear receptor subfamily 1 group I member 2 (Homo sapiens) (UniProt O75469); assay: Dual reporter qHTS for agonist of Pregnane X Receptor (hPXR) against the NCATS DSHEA and TCM libraries: Luminescence readout (AID 1920059)
# How it was run: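 hPXR-LucHepG2 cells in phenol red-free DMEM with 5% charcoal-stripped FBS, 2000 cells/well, attached 5 h, then exposed 24 h at 37C to compounds; rifampicin as positive agonist control (2.8 nM–92 uM). Luciferase luminescence read.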
# [13] = HepG2 viability counterscreen (readout 2: ATP content) against the NCATS DSHEA and TCM libraries (AID 1794840)
# How it was run: as §1
# [14] = target: Cytochrome P450 3A4 (Homo sapiens) (UniProt P08684); assay: qHTS for inhibitors of CYP3A4 against the NCATS DSHEA and TCM libraries (AID 1919971);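 note: inhibition lowers luminescence from luciferin made by CYP3A4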
# Sequence of Cytochrome P450 3A4 (Homo sapiens) (P08684 whole entry, looked up): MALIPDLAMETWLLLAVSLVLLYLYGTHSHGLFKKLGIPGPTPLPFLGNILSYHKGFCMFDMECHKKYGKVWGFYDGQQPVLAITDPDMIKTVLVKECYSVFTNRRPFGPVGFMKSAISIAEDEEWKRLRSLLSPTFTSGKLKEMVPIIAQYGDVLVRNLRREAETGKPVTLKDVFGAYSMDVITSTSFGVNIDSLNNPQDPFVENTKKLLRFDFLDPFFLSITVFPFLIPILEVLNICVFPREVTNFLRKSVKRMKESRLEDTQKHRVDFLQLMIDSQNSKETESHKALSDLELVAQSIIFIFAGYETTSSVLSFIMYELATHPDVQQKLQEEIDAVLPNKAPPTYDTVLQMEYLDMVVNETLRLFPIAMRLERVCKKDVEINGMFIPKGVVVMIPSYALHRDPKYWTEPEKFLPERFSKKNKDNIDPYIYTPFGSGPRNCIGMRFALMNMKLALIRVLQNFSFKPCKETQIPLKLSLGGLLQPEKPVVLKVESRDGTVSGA
# How it was run: as §2
# [15] = target: Mitogen-activated protein kinase 10 (Mus musculus) (UniProt Q61831); assay: JNK3 AlphaScreen Assay (AID 530; active = well fitted curve in either direction with a large enough effect, not every such curve was filed as active;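 note: kinase came from lysate of stimulated human HepG2 cells; signal reports phosphorylation of biotinylated GST-cJun 1-79 at Ser73 with 10 µM ATP; series mostly up to about 57 µM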)
# How it was run: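 Inhibitors reduce antibody binding to phosphorylated biotin-cJun, lowering AlphaScreen luminescence. Lysates from HepG2 cells pre-activated by IL-1beta plus TNF-alpha supplied JNK3; compounds were titrated.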
Compound,outcome [1],outcome [2],Potency [3],outcome [4],Potency [5],Potency [6],outcome [7],max response [8] [%],outcome [9],outcome [10],outcome [11],Potency [12],outcome [13],Potency [14],Potency [15]
CCCCCCCCC[C@@H](O)CC(=O)CCc1ccc(O)c(OC)c1,inactive,inactive,12.6 µM (active),inactive,inactive,6.31 µM (active),inactive,2.63,inactive,inactive,,,,,
CCCCCCCC/C=C\CCCCCCCCCCCC(=O)O,inactive,inactive,inactive,inactive,inactive,,inactive,,inactive,inactive,inactive,inactive,,,
C=C1CC[C@H]2C[C@@H]1C2(C)C,,,,inactive,inactive,inactive,inactive,0.51,inactive,inactive,inactive,inactive,inactive,inactive,
CC[C@H](CC[C@@H](C)[C@H]1CCC2C3CCC4C[C@@H](O)CC[C@]4(C)C3CC[C@@]21C)C(C)C (stereo not given in full),inactive,inactive,inactive,inactive,inactive,inactive,inactive,-1.23,inactive,inactive,,inactive,,inactive,
C=C(C)[C@H]1CC=C(CO)CC1,inactive,inactive,,inactive,inactive,12.6 µM (active),inactive,2.16,inactive,inactive,inactive,inactive,inactive,,
O=C(/C=C/c1ccc(O)c(O)c1)OC1[C@H](O)CC(O)(C(=O)O)C[C@@H]1O (stereo not given in full),inactive,inactive,inactive,inactive,,inactive,inactive,,inactive,inactive,,inactive,,inactive,
C=C1C[C@@]23CC[C@H]4[C@](C)(CCC[C@]4(C)C(=O)O[C@@H]4O[C@H](CO)[C@@H](O)[C@H](O)[C@H]4O)[C@@H]2CC[C@]1(O[C@H]1O[C@@H](CO)[C@H](O)[C@@H](O)[C@@H]1O)C3,inactive,inactive,inactive,inactive,inactive,,inactive,,inactive,inactive,inactive,inactive,,inactive,
CC12CC3(O)OC(O1)C1(COC(=O)c4ccc(O)cc4)C3CC21OC1OC(CO)C(O)C(O)C1O (stereo not given),inactive,inactive,inactive,inactive,inactive,inactive,inactive,4.47,inactive,inactive,inactive,inactive,,inactive,
COc1cc(/C=C/c2ccccc2)oc(=O)c1,inactive,inactive,12.6 µM (active),inactive,inactive,,inactive,2.93,inactive,inactive,,,,inactive,inactive
CC(C)=CCC[C@](C)(O[C@@H]1O[C@H](CO)[C@@H](O)[C@H](O)[C@H]1O)[C@H]1CC[C@]2(C)[C@@H]1[C@H](O)C[C@@H]1[C@@]3(C)CC[C@H](O)C(C)(C)[C@@H]3[C@@H](O[C@@H]3O[C@H](CO)[C@@H](O)[C@H](O)[C@H]3O[C@@H]3O[C@@H](C)[C@H](O)[C@@H](O)[C@H]3O)C[C@]12C,inactive,inactive,inactive,inactive,inactive,inactive,inactive,,inactive,inactive,inactive,inactive,,inactive,
O=C(O)c1ccccc1,inactive,inactive,inactive,inactive,inactive,inactive,inactive,,inactive,inactive,inactive,inactive,,inactive,inactive
